PubChem BioAssay AID624101 (Broad Institute, 2012)
Out of some 70,000 compounds screened, about 120 (0.17%) were called active. The sample as a whole holds a higher share of actives than the screen did. Unmarked numbers belong to inactive results. Rule as the data show it: active = inhibition above about 34%; inconclusive = no clear call, values can overlap the other calls; inactive = below about 11%.

The molecules below were run against Isocitrate dehydrogenase [NADP] cytoplasmic (Homo sapiens) (UniProt O75874) (assay: PubChem AID 624101). Conditions: IDH1 R132H reductase, diaphorase/resazurin fluorescence, 60 min; at 10 µM; hits give high values.
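Also: 0% = DMSO and 100% = no enzyme.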

Isocitrate dehydrogenase [NADP] cytoplasmic (Homo sapiens), sequence (O75874 whole entry R132H): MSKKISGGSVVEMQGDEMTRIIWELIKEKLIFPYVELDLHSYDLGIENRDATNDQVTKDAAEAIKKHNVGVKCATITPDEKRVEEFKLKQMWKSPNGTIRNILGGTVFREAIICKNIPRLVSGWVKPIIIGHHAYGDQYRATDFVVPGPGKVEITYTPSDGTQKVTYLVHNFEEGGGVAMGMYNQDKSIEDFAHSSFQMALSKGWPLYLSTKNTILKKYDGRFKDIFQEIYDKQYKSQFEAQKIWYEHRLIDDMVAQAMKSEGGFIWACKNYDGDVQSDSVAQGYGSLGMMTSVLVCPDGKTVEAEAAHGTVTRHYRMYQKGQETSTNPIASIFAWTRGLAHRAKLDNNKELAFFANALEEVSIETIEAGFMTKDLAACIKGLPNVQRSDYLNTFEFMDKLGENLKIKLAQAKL

Point of comparison: `CO[C@H]1CN(C)C(=O)c2cc(NC(=O)C3CC3)ccc2OC[C@H](C)N(C(=O)CN(C)C)C[C@H]1C`, inhibition 0.155%. Against it:
- COc1cccc(-c2ccc3c(c2)O[C@H](CN(C)C(=O)C2CCOCC2)[C@H](C)CN([C@H](C)CO)S3(=O)=O)c1 — lower, -1.58%
- C[C@H](O)C#Cc1ccc2c(c1)O[C@H](CN(C)Cc1ccccn1)[C@H](C)CN([C@H](C)CO)S2(=O)=O — higher, 1.79%
- C[C@@H]1CN([C@@H](C)CO)S(=O)(=O)c2ccc(C#CCC3CCCC3)cc2O[C@@H]1CN(C)C — lower, -1.79%
- CCCN(C)C[C@H]1Oc2cc(C#CCC(C)C)ccc2S(=O)(=O)N([C@H](C)CO)C[C@H]1C — lower, -4.36%
- CCCC#Cc1ccc2c(c1)O[C@@H](CN(C)CCC)[C@@H](C)CN([C@H](C)CO)S2(=O)=O — lower, -0.176%
- C/C=C/c1ccc2c(c1)O[C@H](CN(C)C(=O)Cc1cccnc1)[C@@H](C)CN([C@H](C)CO)S2(=O)=O — higher, 9.7%
- C[C@@H]1CN([C@@H](C)CO)S(=O)(=O)c2ccc(C#CCC3CCCC3)cc2O[C@H]1CN(C)Cc1ccc(C(=O)O)cc1 — higher, 0.74%
- C/C=C/c1ccc2c(c1)O[C@@H](CN(C)C(=O)Cc1ccccc1)[C@H](C)CN([C@@H](C)CO)S2(=O)=O — lower, 0.0005%
- C[C@@H]1CCCCO[C@@H](CN(C)C(=O)Nc2ccc(C(F)(F)F)cc2)[C@H](C)CN([C@H](C)CO)C(=O)c2cc(NC(=O)C3CCCCC3)ccc2O1 — higher, 1.02%
- O=C(NCC[C@@H]1CC[C@H](NC(=O)C2CC2)[C@@H](CO)O1)c1cc(Cl)cc(Cl)c1 — higher, 0.406%
- CCCNC(=O)C[C@H]1C[C@@H]2c3cc(NC(=O)C4CCOCC4)ccc3O[C@@H]2[C@H](CO)O1 — lower, 0.074%
- C[C@@H](NC(=O)C[C@@H]1C=C[C@@H](NC(=O)CN2CCOCC2)[C@H](CO)O1)c1ccccc1 — lower, 0.081%
- CO[C@@H]1CN(C)C(=O)c2ccc(NC(=O)C3CC3)cc2OC[C@H](C)N(C(=O)c2ccccc2)C[C@@H]1C — lower, 0.146%
- CO[C@@H]1CN(C)C(=O)c2cc(NS(=O)(=O)c3ccccc3C)ccc2OC[C@@H](C)N(S(C)(=O)=O)C[C@@H]1C — lower, -0.22%
- Cc1ccc(S(=O)(=O)N[C@@H]2CC[C@H](CCn3cc(C4(O)CCCC4)nn3)O[C@H]2CO)cc1 — higher, 0.172%
- CCNC(=O)C[C@@H]1CC[C@H](NC(=O)NC2CCCCC2)[C@H](CO)O1 — lower, 0.102%
- CO[C@@H]1CN(C)C(=O)c2ccc(NC(=O)C3CCCC3)cc2OC[C@H](C)NC[C@@H]1C — lower, -0.326%
- CO[C@@H]1CN(C)C(=O)c2cc(NC(=O)c3ccccc3F)ccc2OC[C@H](C)NC[C@@H]1C — higher, 0.217%
- COc1cccc(CNC(=O)c2cc3c(c(-c4cccc(-c5ccc(C#N)cc5)c4)n2)[C@@H](CCO)N([S@](=O)C(C)(C)C)C3)c1 — higher, 0.432%
- O=C(N[C@@H]1CC[C@@H](CCNS(=O)(=O)c2ccccc2Cl)O[C@@H]1CO)c1ccccc1 — lower, -0.485%
- CO[C@@H]1CN(C)C(=O)c2cc(NC(=O)C3CC3)ccc2OC[C@@H](C)N(C(=O)c2ccncc2)C[C@H]1C — higher, 0.284%
- COc1ccccc1-c1cnc2c(c1)C(=O)N([C@@H](C)CO)C[C@H](C)[C@@H](CN(C)C(C)=O)O2 — lower, -1.01%
- O=C(C[C@H]1C[C@H]2c3cc(NS(=O)(=O)c4ccc(F)cc4)ccc3O[C@H]2[C@H](CO)O1)NCc1cc(F)ccc1F — lower, -0.236%
- O=C(N[C@H]1CC[C@@H](CCNS(=O)(=O)c2cccc(Cl)c2)O[C@@H]1CO)c1ccccc1 — lower, -0.277%
- CC(C)NC(=O)N[C@H]1CC[C@@H](CC(=O)NCc2ccc(Oc3ccccc3)cc2)O[C@@H]1CO — lower, -0.181%
- O=C(N[C@H]1CC[C@H](CCNS(=O)(=O)c2ccc(F)cc2)O[C@H]1CO)C1CCC1 — lower, -0.096%
- C[C@@H]1CN([C@H](C)CO)C(=O)c2cc(-c3ccc(C(=O)N(C)C)cc3)cnc2O[C@H]1CN(C)C(=O)C1CC1 — lower, -0.906%
- CO[C@@H](CN(C)C(=O)c1cnccn1)[C@@H](C)CN([C@@H](C)CO)S(=O)(=O)c1ccc(Cl)cc1 — lower, 0.106%
- O=C(C[C@H]1C[C@@H]2c3cc(NC(=O)c4cccnc4)ccc3O[C@@H]2[C@H](CO)O1)NCc1ccccn1 — lower, -0.419%
- CO[C@H]1CN(C)C(=O)c2ccc(NC(=O)c3ccc4c(c3)OCO4)cc2OC[C@@H](C)NC[C@@H]1C — lower, 0.0335%
- COCC(=O)Nc1ccc2c(c1)OC[C@@H](C)N(C(=O)c1cnccn1)C[C@H](C)[C@@H](OC)CN(C)C2=O — lower, 0.0305%
- CO[C@@H]1CN(C)C(=O)c2ccc(NC(=O)Nc3ccccc3)cc2OC[C@@H](C)N(C(=O)Nc2c(C)noc2C)C[C@@H]1C — lower, -0.183%
- CO[C@@H]1CN(C)C(=O)c2cc(NS(=O)(=O)CC(F)(F)F)ccc2OC[C@@H](C)N(Cc2ccccn2)C[C@H]1C — lower, 0.0375%
- O=C(C[C@@H]1C[C@H]2c3cc(NC(=O)Nc4ccccc4F)ccc3O[C@H]2[C@@H](CO)O1)NC1CCCCC1 — lower, -0.261%
- CCC(=O)Nc1ccc2c(c1)C(=O)N(C)C[C@H](OC)[C@H](C)CN(C(=O)C1CCC1)[C@@H](C)CO2 — higher, 0.203%
- COCC(=O)Nc1ccc2c(c1)OC[C@@H](C)N(C(=O)c1ccncc1)C[C@@H](C)[C@@H](OC)CN(C)C2=O — lower, -0.0035%

With `C[C@@H]1CN([C@H](C)CO)S(=O)(=O)c2ccc(C#CCC3CCCC3)cc2O[C@H]1CN(C)Cc1ccc(C(=O)O)cc1` the inhibition was 45.9% (active).
With `C/C=C/c1ccc2c(c1)O[C@H](CN(C)C(=O)Cc1ccncc1)[C@@H](C)CN([C@@H](C)CO)S2(=O)=O` the inhibition was 37.6% (active).
In the case of `CCCN(C)C[C@@H]1Oc2cc(C#CCc3ccccc3)ccc2S(=O)(=O)N([C@H](C)CO)C[C@@H]1C`, the inhibition is reported as 35.5% (active).
